Reference: PubChem BioAssay AID588342 (National Center for Advancing Translational Sciences (NCATS), 2011)
Hit rate of the full screen: of about 360,000 compounds, about 25,000 (6.9%) were called active. Where a call stands in place of a potency, no number is given. Inconclusive results (about 9%) are left out. The sample as a whole holds a higher share of actives than the screen did. Unmarked numbers belong to inactive results. The call rests on the fitted dose curve; in most records, active means well fitted inhibition curve with a large enough effect; inconclusive means small, poorly fitted or top-dose-only effect; inactive means flat fitted curve, though single readings scatter.

The compounds below were run against Luciferin 4-monooxygenase (Photinus pyralis) (UniProt P08659) (assay: qHTS profiling assay for firefly luciferase inhibitor/activator using purifed enzyme and Km concentrations of substrates (counterscreen for miR-21 project)). Settings: purified FLuc, luminescence inhibition; series mostly up to 57.5 µM.
Method in brief: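 Purified P. pyralis luciferase, 10 nM final, with Km-level 10 uM D-luciferin and 10 uM ATP in 50 mM Tris acetate pH 7.5, 10 mM Mg acetate, 0.01% Tween-20, 0.05% BSA; 6-point qHTS titration about 60 µM downward; luminescence read.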
Further: nearly all actives have a fitted effect of over 55% in size.
Potency means the concentration at half of the fitted maximal effect.

Chain of Luciferin 4-monooxygenase (Photinus pyralis) (P08659 whole entry, looked up): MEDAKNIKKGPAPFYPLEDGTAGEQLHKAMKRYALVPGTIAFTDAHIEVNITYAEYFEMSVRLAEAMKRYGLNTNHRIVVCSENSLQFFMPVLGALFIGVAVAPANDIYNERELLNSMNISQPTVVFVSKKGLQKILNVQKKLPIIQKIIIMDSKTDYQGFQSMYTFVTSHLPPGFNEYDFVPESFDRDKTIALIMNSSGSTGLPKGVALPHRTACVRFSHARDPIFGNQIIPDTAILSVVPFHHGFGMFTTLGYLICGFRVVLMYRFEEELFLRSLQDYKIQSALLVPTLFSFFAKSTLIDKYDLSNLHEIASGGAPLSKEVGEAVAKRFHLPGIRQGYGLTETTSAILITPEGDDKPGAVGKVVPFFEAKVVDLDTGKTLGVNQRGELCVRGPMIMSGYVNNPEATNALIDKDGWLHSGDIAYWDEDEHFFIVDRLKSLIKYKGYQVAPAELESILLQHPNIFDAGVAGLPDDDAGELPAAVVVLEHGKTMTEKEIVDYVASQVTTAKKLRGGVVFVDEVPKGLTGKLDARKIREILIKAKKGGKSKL

Structure (SMILES) | Potency | activity change, negative = inhibition
COc1cc(Cl)c(C)cc1NC(=O)COC(=O)c1cc(SC)ccc1Cl | inactive | –
Cc1cc(C)c(-c2n[nH]c3c2C(c2ccccc2F)N(CCO)C3=O)c(O)c1 (stereo unspecified) | inactive | –
CCOc1ccc(NC(=O)Nc2cc(C)on2)cc1 | – | -5.5% [at 2.3 µM]
Cc1ccc(NC(=O)CSc2nc(CSc3ccc(C)cc3)cc(=O)[nH]2)cc1 | 21.3 µM (active) | –
Cc1ccc(S(=O)(=O)Oc2ccc(/C=N/NC(=O)c3ccncc3)cc2)cc1 | inactive | –
Cc1nnc(N2CCC(C(=O)Nc3ccc(F)cc3)CC2)c2nn(-c3ccc(Cl)cc3)c(C)c12 | inactive | –
CC(=O)c1cccc(CN2CCC(CO)(Cc3ccccc3)CC2)c1 | inactive | –
COc1cccc(Nc2nnc(SCC(=O)N3CC(C)OC(C)C3)s2)c1 (stereo unspecified) | 21.3 µM (active) | –
O=C(CN1CCCCCC1)Nc1ccc(Br)cc1Br | 16.9 µM (active) | –
COC(=O)CN(c1nc(C)c(Cl)c(OC)n1)S(=O)(=O)c1ccc(C)cc1 | inactive | –
CCOc1ccc(C(=O)Nc2nccs2)cc1[N+](=O)[O-] | inactive | –
COC(=O)Cc1cc(=O)oc2c(C)c(O)ccc12 | inactive | –
CCn1c(=O)c(=O)n(CC)c2cc(N3CCCCC3)c(NC(=O)c3cccc(F)c3)cc21 | inactive | –
Cc1cc(OC(=O)c2ccccc2)c([N+](=O)[O-])c(=O)[nH]1 | inactive | –
Cc1ccccc1Nc1nnc(SCC(=O)c2cc3ccccc3o2)s1 | inactive | –
COc1cccc(COc2ccc(N(C)S(=O)(=O)c3ccccc3)cc2)c1 | inactive | –
CN(C(=O)COc1ncnc2c1cnn2-c1ccccc1)C1CCCCC1 | inactive | –
O=C(COc1cccc(-n2cnnn2)c1)NCCC1=CCCCC1 | inactive | –
O=C(NCCC1=CCCCC1)C1CCN(Cc2cnn(-c3ccccc3)c2-n2cccc2)CC1 | inactive | –
CCn1c(CNC(=O)c2ccccc2)nnc1SCC(=O)N1CCN(c2ccccc2)CC1 | inactive | –
COC(=O)NNC(=O)C1CCC(C)CC1 (stereo unspecified) | inactive | –
CCOC(=O)CSC1=Nc2ccccc2C2=NC(CCC(=O)NCc3ccc(F)cc3)C(=O)N12 (stereo unspecified) | inactive | –
O=C(CCCN=C1NS(=O)(=O)c2ccccc21)OCC(=O)c1ccc(F)c(F)c1 | inactive | –
CC1(C)C(c2cccs2)=[N+]([O-])C2(CCCCC2=O)N1O (stereo unspecified) | inactive | –
CCOC(=O)c1c(C)[nH]c(CCC(=O)Nc2ccc(OC)c(OC)c2)c1C | inactive | –
CCNC(=O)c1cc2n(n1)CCCN(Cc1ccc(C)cc1)C2=O | inactive | –

Structure (SMILES) | Potency | activity change, negative = inhibition
O=C(Nc1ccc(N2CCN(C(=O)C3CC3)CC2)cc1)c1cccs1 | inactive | –
CCOC(=O)c1sc(NC(=O)CSc2ncccn2)c(C#N)c1C | inactive | –
COc1ccc(-n2c(C)nc3c(cnn3-c3ccc(F)cc3)c2=O)cc1 | inactive | –
CCOc1ccc(NC(=O)c2ccccc2NS(C)(=O)=O)cc1 | 10.7 µM (active) | –
COc1cn(CC(=O)Nc2cccc(C)c2C)c(CN2CCCCC2)cc1=O | inactive | –
CCOc1ccc(C(NC(=O)c2cc(OC)c(OC)c(OC)c2)c2cc(Cl)c3cccnc3c2O)cc1 (stereo unspecified) | inactive | –
Cc1ccccc1Nc1nc(N)nc(COC(=O)CCC(=O)c2ccc(F)cc2)n1 | inactive | –
O=C(/C=C/c1ccc(F)cc1)NCCNC(=O)/C=C/c1ccc(F)cc1 | inactive | –
COc1ccc(S(=O)(=O)N2CCOCC2)cc1NC(=O)CSc1cc(C)ccc1C | inactive | –
CCCCCCn1cc(C(=O)O)c(=O)c2cc(F)c(N3CCCCC3)cc21 | inactive | –
O=C(NC1CC(=O)N(c2ccc(F)cc2)C1)C1CCCCC1 (stereo unspecified) | inactive | –
CS(=O)(=O)N1CCN(C(=O)Cc2ccccc2)CC1 | inactive | –
COc1ccc(CCNC(=O)c2ccccc2OCc2ccccc2)cc1 | inactive | –
COc1ccc(Cn2c(=O)n(-c3ccccc3C)c(=O)c3c4c(sc32)CN(C(C)=O)CC4)cc1 | inactive | –
O=C(Nc1cccc2ncccc12)c1ccc(-c2ccc(Cl)cc2Cl)o1 | 12 µM (active) | –
Cc1onc(-c2ccc(F)cc2F)c1C(=O)Nc1cccc(C(F)(F)F)c1 | inactive | –
CC(C)CC(=O)NC(=S)NCc1ccccc1 | inactive | –
Cc1ccc(C2c3[nH]c4ccccc4c3CCN2C(=O)c2cccc(C)c2)cc1 (stereo unspecified) | inactive | –
Cc1ccc(C)c(NC(=O)CCC(=O)NNC(=O)c2cccs2)c1 | inactive | –
COc1ccccc1CNC(=O)COc1ccc(C)nc1[N+](=O)[O-] | inactive | –
Cc1ccc(S(=O)(=O)N(Cc2nc(-c3ccc(Cl)cc3)no2)C2CCCCC2)cc1 | inactive | –
O=C(CN1CCN(C(=O)C2CCCO2)CC1)Nc1c(Cl)cccc1Cl (stereo unspecified) | inactive | –
Oc1ccccc1-c1cc(-c2ccc(Cl)cc2)n[nH]1 | 0.953 µM (active) | –
CC(C)(C)C(=O)OCc1nc(-c2ccc(O)c(O)c2)cs1 | 4.26 µM (active) | –
O=C(NCC(=O)N(Cc1cccs1)C(C(=O)NC1CCCCC1)c1ccco1)c1cccs1 (stereo unspecified) | inactive | –
CC(C)CCNC(=O)c1ccc2c(Cl)c3c(nc2c1)CCC3 | 0.675 µM (active) | –

Structure (SMILES) | Potency | activity change, negative = inhibition
CC(=O)c1ccc(N2Cc3ccccc3C2)cc1 | 10.7 µM (active) | –
CN(C)C(=O)COC(=O)c1cccc(S(=O)(=O)N2CC3(C)CC2CC(C)(C)C3)c1 (stereo unspecified) | inactive | –
CC(NC(=O)c1cccc(S(=O)(=O)N2CCc3ccccc3C2)c1)c1ccco1 (stereo unspecified) | inactive | –
COc1ccc(NC(=O)C(=O)NCc2ccco2)cc1 | inactive | –
COc1cc(Cl)c(NC(=O)CC(C)S(=O)(=O)c2cc3c(cc2C)NC(=O)CO3)c(OC)c1 (stereo unspecified) | inactive | –
CN(C(=O)CSc1nnc(NC(=O)Nc2ccccc2)s1)c1ccccc1 | inactive | –
COc1cc2c(cc1OC)CN(C(C)C(=O)Nc1cccc(S(=O)(=O)N3CCOCC3)c1)CC2 (stereo unspecified) | inactive | –
COc1ccc(/C=N/Nc2nc3ccccc3c(=O)[nH]2)cc1 | 6.01 µM (active) | –
CCOC(=O)c1ccccc1NC(=O)CCc1c(C)nc2c(c1C)c(=O)n(C)c(=O)n2C | inactive | –
C=CCNC(=O)COC(=O)CNC(=O)c1cc(Cl)cc([N+](=O)[O-])c1 | inactive | –
N#CCc1ccc(OC(=O)c2cccnc2)cc1 | inactive | –
COc1c(O)cc2oc(-c3ccc(O)c(O)c3)cc(=O)c2c1O | 19 µM (active) | –
CCSc1nsc(NC(=O)Nc2cccc(C(C)=O)c2)n1 | 19 µM (active) | –
CN(C)S(=O)(=O)c1cccc(NC(=S)N/N=C/C(=O)c2ccccc2)c1 | inactive | –
CC1(C)N=C(SCc2ccccc2Cl)c2ccccc2N1 | inactive | –
COc1ccc(N2CCN(C(=O)CSc3nnc4ncccn34)CC2)cc1 | inactive | –
COc1cc(NC(=O)CSc2nc3nc(C)c(Cc4ccc(C)cc4)c(C)n3n2)cc(OC)c1OC | inactive | –
O=C(Nc1cccc(Cl)c1)OCc1ccccn1 | 26.9 µM (active) | –
O=C(N/N=C/c1ccc(Cl)c(Cl)c1)c1ccc2nc[nH]c2c1 | 13.5 µM (active) | –
O=C(c1cc(COc2cccc(C(F)(F)F)c2)on1)N1CCSCC1 | inactive | –
Cc1ccc(S(=O)(=O)Nc2nc3ccccc3nc2N2CCc3ccccc3C2)cc1 | inactive | –
O=C(Nc1ccccc1Cl)c1ccc2nsnc2c1 | 19 µM (active) | –
CCOC(=O)NC(=O)/C(C#N)=C\c1ccccc1 | inactive | –
O=C(Nc1ccccc1)N1CCN(C(=O)Nc2ccccc2)CC1 | inactive | –
O=C(O)Cc1sc(-c2ccccc2)nc1-c1cccs1 | 23.9 µM (active) | –
Cc1ccc(C(=O)Nc2nc(N)n(-c3ccccc3)n2)cc1 | 23.9 µM (active) | –

Structure (SMILES) | Potency | activity change, negative = inhibition
O=c1[nH]c2cccnc2n1-c1ccc([N+](=O)[O-])cc1 | inactive | –
O=C(/C=C/c1ccccc1)N1CCN(Cc2cc(=O)n3nc(-c4ccccc4F)sc3n2)CC1 | inactive | –
CC(CO)NCC12CC3CC(CC(C3)C1)C2 (stereo unspecified) | inactive | –
Cc1cc(=O)oc2cc(NC(=O)C(C)Oc3ccccc3)ccc12 (stereo unspecified) | inactive | –
CN(C)S(=O)(=O)N1CCC(Oc2cccc(C(=O)NCCCC3CCCC3)c2)CC1 | 16.9 µM (active) | –
CCCC(=O)Nc1nc2ccc(NC(=O)c3c(F)c(F)c(OC)c(F)c3F)cc2s1 | inactive | –
CN(C(=O)Cn1nnc(-c2ccc(F)cc2)n1)C1CCS(=O)(=O)C1 (stereo unspecified) | inactive | –
O=C(Nc1nc2ccc(F)cc2s1)c1nc(SCc2ccccc2F)ncc1Cl | inactive | –
O=C(CSc1nnc(CN2CCCC2)n1-c1ccc(F)cc1)c1ccc2c(c1)OCO2 | inactive | –
CCCN(C(=O)Cn1ncc2c([nH]c3ccc(C)cc32)c1=O)c1ccccc1C | inactive | –
Cc1cccc(-n2c(C)cc(/C=N/NC(N)=S)c2C)c1 | inactive | –
COc1cc(/C=N\Nc2nc(-c3cccs3)c(NC(C)=O)s2)ccc1O | 7.57 µM (active) | –
CCCn1nnnc1NC(=O)COc1ccc(Cl)cc1C | inactive | –
O=C(N/N=C/c1cccc(O)c1)c1cc2c(ccc3ccccc32)o1 | 10.7 µM (active) | –
C#CCOc1ccc(C2CC(=O)Nc3c2c(C)nn3-c2nc(C)cc(C)n2)cc1 (stereo unspecified) | inactive | –
CC(=O)c1cccc(Nc2ccc3cc(S(=O)(=O)N4CCC(C)CC4)ccc3n2)c1 | inactive | –
Cc1cc(Oc2ccc(Cl)cc2)nc(SCC(=O)c2ccccc2)n1 | inactive | –
O=C(Cc1ccc(Cl)cc1)NCC(c1cccs1)S(=O)(=O)c1ccc(Cl)cc1 (stereo unspecified) | inactive | –
CCC(=O)N1CCc2cc(Br)cc(S(=O)(=O)CCC(=O)NCCc3ccc(OC)c(OC)c3)c21 | inactive | –
O=C(N/N=C\c1cc2c(cc1Cl)OCO2)c1ccc(Br)s1 | inactive | –
COc1ccc(Cn2ccnc2SCC(=O)NCc2ccco2)cc1 | inactive | –
Cc1c(O)c(C)c2c(c1O)C(=O)C[C@@H](c1ccccc1)O2 | inactive | –
Cc1cccc(S(=O)(=O)CC(=O)Nc2nc(-c3ccccc3)cs2)c1 | inactive | –
